Bioassay records deposited in PubChem by several laboratories.
Rows were chosen to be rich in hits. Some 3.4% of all compounds tested hit in one or more screens of this group.
MEKK2 WT-MEK5: raises or lowers MEK5 binding to wildtype human MEKK2 PB1 domain; actives 1.1% (n = 290,000); bead flow cytometry, Alexa488-MEK5 binding to MEKK2 WT; actives lie on both sides; binding response (% of control), % at 10 µM; in the data active means binding response below about 67% or above about 130%
ANO1 block: inhibitors of mouse TMEM16A calcium-activated chloride channel; normalized B-score (activity score, 25-100; higher = stronger inhibition) at 10 µM; Q8BHY3; actives 1.2% (n = 310,000); AID 588511; HEK293 TMEM16A/YFP iodide influx fluorescence, ionomycin;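 active means ratio plate-corrected score three or more library SD toward inhibition, starting fluorescence score within five deviations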;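 further: score derived from kinetic fluorescence span divided by baseline fluorescence per well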
MEKK2mut PB1 HTS: signal of MEK5 binding to mutant human MEKK2 PB1 domain; bead flow cytometry, Alexa488-MEK5 binding to MEKK2 mutant; percent response, % at 10 µM; actives 0.35% (n = 290,000); in the data active means percent response above about 24%, passing the limit was not always enough
NTR1 agonist: agonists of human neurotensin receptor NTR1; P30989; NTR1-U2OS beta-arrestin-GFP spot imaging, agonist mode; activation, % at 20 µM; actives 0.17% (n = 330,000);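 active means activation at or above 40% of the spot to cytoplasm intensity ratio, with at least 20 cells analyzed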;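 further: 0% = DMSO without peptide and 100% = 100 nM NTR1 peptide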
Target sequence (P30989 whole entry, looked up): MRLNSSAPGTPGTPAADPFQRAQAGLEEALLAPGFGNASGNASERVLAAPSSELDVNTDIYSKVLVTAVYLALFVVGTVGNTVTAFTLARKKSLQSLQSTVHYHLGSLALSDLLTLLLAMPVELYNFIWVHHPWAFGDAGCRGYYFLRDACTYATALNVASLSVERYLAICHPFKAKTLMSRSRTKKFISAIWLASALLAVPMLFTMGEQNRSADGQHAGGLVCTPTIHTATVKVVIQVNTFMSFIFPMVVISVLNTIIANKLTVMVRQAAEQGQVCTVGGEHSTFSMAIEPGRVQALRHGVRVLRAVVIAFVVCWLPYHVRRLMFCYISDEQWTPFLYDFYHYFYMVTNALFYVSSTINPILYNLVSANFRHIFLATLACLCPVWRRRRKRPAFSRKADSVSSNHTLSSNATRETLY
MEKK3 PB1 HTS: raises or lowers MEK5 binding to the human MEKK3 PB1 domain. bead-based flow cytometry, Alexa488-MEK5 binding to MEKK3; actives lie on both sides; 0 = blocked by unlabeled MEK5, 100 = vehicle. binding response (% of control), % at 10 µM. AID 1529. actives 1.4% (n = 290,000). Q99759;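 active means binding response more than 3 SD above or below the average of its plate-row segment, actives on both sides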;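 further: Alexa488 bead fluorescence after subtracting the streptavidin-only scavenger bead signal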
TMEM16A act: activates or potentiates the mouse TMEM16A chloride channel; actives 0.3% (n = 340,000); B-score at 10 µM; AID 623877; HEK293 TMEM16A/YFP-H148Q/I152L, iodide quench fluorescence; active compounds read low;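 active means fluorescence-ratio B-score plate-corrected deviation score at least 3 library SD below zero, with starting fluorescence score within 5 deviations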;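 further: channel opened by trigger with iodide after compound preincubation; score built on the fluorescence ratio of max minus min over baseline; more negative score means more quench and so TMEM16A activation or potentiation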
MEKK2wt confirm: raises or lowers MEK5 binding to wildtype human MEKK2, retest; shares compounds with MEKK3 PB1 HTS; bead flow cytometry, Alexa488-MEK5 binding to MEKK2 WT; actives lie on both sides; binding response (% of control), % at 10 µM; actives 2.4% (n = 5,900); AID 1892; in the data active means binding response below about 16% or above about 210%; inactive means in between
MEKK2mut confirm: signal of MEK5 binding to mutant human MEKK2, retest | shares compounds with MEKK3 PB1 HTS | bead flow cytometry, Alexa488-MEK5 binding to MEKK2 mutant | percent response, % at 10 µM | actives 2% (n = 5,900); in the data active means percent response mostly above about 71%, no sharp cut-off; inactive means mostly below about 38%;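 further: higher means compound restores mutant binding toward wildtype level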
MEKK3 confirm: confirmation of inhibitors of MEK5 binding to human MEKK3; shares compounds with MEKK3 PB1 HTS; bead flow cytometry, Alexa488-MEK5 binding to MEKK3; active compounds read low; binding response (% of control), % at 10 µM; actives 1.8% (n = 5,900); AID 1894;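 active means binding response below 72% of control, or above a set upper limit, though filed actives all read lower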;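 further: 100% = DMSO only wells and 0% = binding blocked by excess unlabeled MEK5; lower values mean stronger disruption of MEK5 binding to MEKK3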
* = called active by the depositor; i = inactive; / = not tested or not shown; [ ] = remark or other dose.

SMILES | MEKK2 WT-MEK5 | ANO1 block | MEKK2mut PB1 HTS | NTR1 agonist | MEKK3 PB1 HTS | TMEM16A act | MEKK2wt confirm | MEKK2mut confirm | MEKK3 confirm
O=C(Nc1ccccc1)N(C1=NCCCCS1)c1cccc2ccccc12 | 116 | i | 4 | 1 | 127* | i | 102 | 4 | 98
COc1cc(/C=N/NC(=O)C(=O)NCC2CCCO2)ccc1O (centres undefined) | 117 | i | 3 | 2 | 162* | i | 103 | 0 | 103
COc1ccc(CNC(=O)C(c2ccncc2)N(C(=O)Cc2cccs2)c2ccc(C)cc2)cc1 (centres undefined) | 86 | i | -11 | 2 | 81*[inhibitor] | i | 107 | 10 | 104
Cc1ccc(C(=O)COC(=O)c2ccncc2)cc1[N+](=O)[O-] | 81 | i | -2 | 0 | 52*[inhibitor] | i | 97 | -5 | 102
CCOC(=O)N1CCN(C(=O)COC(=O)COc2c(C)cc(C)cc2C)CC1 | / | i | / | -1 | / | i | / | / | /
COCCCNC(=S)Nc1ccc(C)cc1 | 98 | i | -1 | 0 | 97 | i | / | / | /
O=C(c1ccccc1NS(=O)(=O)c1ccc(F)cc1)N1CCCCC1 | 97 | i | -4 | -1 | 97 | i | / | / | /
Cc1nc2c3cc(F)ccc3n(Cc3ccccc3F)c2s1 | 109 | i | -1 | 1 | 140* | i | 89 | -16 | 89
O=C(O)CCNC(=O)/C(=C\C=C\c1ccccc1)NC(=O)c1ccccc1 | 125 | i | 35 | 0 | 134* | i | 98 | -8 | 99
CCN1C/C(=C/c2ccc(N3CCOCC3)cc2)C(=O)/C(=C/c2ccc(N3CCOCC3)cc2)C1 | 26*[inhibitor] | i | -23 | / | 93 | i | 80 | -11 | 92
CN1CCN(C(=O)/C(=C/c2cccs2)NC(=O)c2cccs2)CC1 | 101 | i | 0 | 1 | 72*[inhibitor] | i | 107 | 3 | 103
COc1ccccc1CCNC(=O)CSc1ccc(-c2cccs2)nn1 | 99 | i | 8 | -1 | 61*[inhibitor] | i | 100 | -1 | 105
S=C1NC2=C(CCC/C2=C\c2ccccc2)C(c2ccccc2)N1 (centres undefined) | 97 | i | 3 | 0 | 98 | i | / | / | /
O=c1[nH][nH]c2cc(=O)n(-c3ccc(Cl)cc3)nc12 | 99 | i | -4 | 2 | 96 | i | / | / | /
CCn1c2ccccc2c2cc(NC(=O)COC(=O)c3cc(S(N)(=O)=O)c(Cl)cc3Cl)ccc21 | 91 | i | -7 | 3 | 100 | i | / | / | /
COc1cc(CCCN2C(=S)NC[C@@H]2Cc2ccccc2)cc(OC)c1OC | 0.0*[inhibitor] | i | 2 | -3 | 1.0*[inhibitor] | i | 102 | 0 | 104
CCN(C[C@H]1N[C@@](C)(C(=O)OC)[C@H]2C(=O)N(C)C(=O)[C@@H]12)C(=O)Nc1ccc(C(F)(F)F)cc1 | / | / | / | -1 | / | / | / | / | /
CCN(CC(=O)Nc1ccc(NC(C)=O)cc1)C(=O)c1n[nH]c(=O)c2ccccc12 | 72 | i | -34 | 0 | 55*[inhibitor] | i | 100 | 4 | 103
COc1ccc(OC2OC3COC(C)(C)OC3C(O)C2NC(C)=O)cc1 (centres undefined) | 101 | i | 24* | 1 | 115 | i | 101 | -1 | 100
COc1cccc(-c2nn(C)c3sc(C(=O)NCCCN(C)Cc4ccccc4)cc23)c1 | 147* | i | 22 | 2 | 106 | / | 146 | 46 | 105
CN(C(=O)CSc1nc(-c2ccccc2)cn1N)C(c1ccccc1)c1ccccc1 | 103 | i | 5 | 13 | 105 | i | / | / | /
Cc1cc(C(F)(F)F)n2ncc(C(=O)O)c2n1 | 107 | i | 1 | -1 | 105 | i | / | / | /
CN1c2ccccc2C(=O)NC1c1ccc([N+](=O)[O-])s1 (centres undefined) | 97 | i | -4 | -1 | 95 | i | / | / | /
CCn1c(O)c(C=NCc2ccccc2)sc1=S | 98 | i | -3 | 1 | 97 | i | / | / | /
CC(=O)NCCc1ccc(S(=O)(=O)Nc2ccc3c(c2)OCCO3)cc1 | / | i | / | 0 | / | i | / | / | /
SMILES | MEKK2 WT-MEK5 | ANO1 block | MEKK2mut PB1 HTS | NTR1 agonist | MEKK3 PB1 HTS | TMEM16A act | MEKK2wt confirm | MEKK2mut confirm | MEKK3 confirm
O=C1CCCN1CCCNC(=S)Nc1ccc(Br)cc1Cl | 92 | i | -7 | 1 | 87 | i | / | / | /
CC1=N/C(=C\c2ccc([N+](=O)[O-])cc2)C(=O)N1c1ccc(Br)c(C)c1 | -2.0* | i | -8 | 4 | 82*[inhibitor] | i | 92 | -5 | 101
CCOC(=O)c1c(NC(=O)CSc2nnc3c(n2)[nH]c2ccccc23)sc2c1CCN(C)C2 | 144* | i | 15 | 0 | 107 | i | 137 | 20 | 102
O=C1NC2(C=Cc3c(ccc4ccccc34)O2)Oc2ccccc21 (centres undefined) | 2.0*[inhibitor] | i | -17 | 2 | 2.0*[inhibitor] | i | 91 | -2 | 96
Cc1ccc2cc(CN(Cc3ccc4c(c3)OCO4)Cc3nnnn3Cc3ccco3)c(=O)[nH]c2c1C | 96 | i | 1 | 2 | 96 | i | / | / | /
CC(C)(C)C(=O)Cn1nc(Cl)nc1Cl | 124 | i | 2 | -1 | 132* | i | 101 | -6 | 98
O=C(O)CNC(=S)N(Cc1ccccc1Cl)C1CCCCC1 | 63 | i | -14 | 0 | 48*[inhibitor] | i | 87 | -11 | 85
CCN(CC1CCCN(CCc2cccc(F)c2)C1)C(=O)c1cc2ccccc2o1 (centres undefined) | 107 | i | 10 | 0 | 102 | i | / | / | /
Fc1ccc(Sc2ccccc2CNC2=NCCN2)cc1 | 101 | i | -2 | 3 | 94 | i | / | / | /
CNc1ncnc(Sc2nc(N)nc3nc[nH]c23)c1[N+](=O)[O-] | / | / | / | / | / | i | / | / | /
C=CCc1ccc(OCCCOc2ccc(C)c(C)c2)c(OC)c1 | 91 | i | -10 | 1 | 80*[inhibitor] | i | 99 | -6 | 99
COc1ccc(NC(=O)Cc2ccc(C)cc2)c([N+](=O)[O-])c1 | 100 | i | -1 | / | 103 | i | / | / | /
Cc1nn2c(N3CCN(C)CC3)cc(C(C)(C)C)nc2c1-c1ccccc1 | 144* | i | 23 | 4 | 106 | i | 150 | 31 | 106
